Measured values: PubChem BioAssay (NCI)
The panel holds about 83,000 compounds, 20% with a hit somewhere; the sample as a whole holds those more often.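 Values shown are percent growth following 48 h exposure of cells in 96-well plates to a single concentration of compound; below 10 was considered active.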 Unmarked numbers belong to inactive results. Active and inactive are the calls of the source.

Tested on: HL-60(TB) leukemia
Assay: NCI-60 one-dose screen, 48 h (100 = growth as untreated, 0 = no growth, -100 = all killed)
Conditions: 10 µM unless noted

CCN(CC)CCOCC[C@H]1CC[C@H]2[C@@H]3[C@H](C)Cc4cc(OS(N)(=O)=O)ccc4[C@H]3CC[C@]12C
growth: -74.9% (active)

Cc1ccc(OCCn2ccc(=O)n(CCOc3ccc(Cl)cc3C(=O)c3cc(C)cc(C)c3)c2=O)cc1
growth: 33.4%

O=C(CCl)N1c2ccccc2Sc2ccc3ccccc3c21
growth: -44.1% (active)

COc1cc(OC)c(/C=C/c2ccc3ccccc3[n+]2C)c(OC)c1
growth: -29.5% (active)

c1ccc(-c2ccc(-c3nc4ccccc4[nH]3)cc2)cc1
growth: 66.7%

O=C(Nc1nc(-c2ccc(Cl)cc2)cs1)c1cc(O)c(O)c(O)c1
growth: 10.4%

O=C(N/N=C/C=C\c1ccccc1)C(=O)N/N=C/C=C/c1ccccc1
growth: 110%

Nc1ncnc2c1ncn2C1OC(COC(c2ccccc2)(c2ccccc2)c2ccccc2)C(O)C1O (centres undefined)
growth: 8.77% (active)

COc1cccc(NCc2nnc(Nc3ccc(Cl)cc3)c3ccccc23)c1
growth: -27.1% (active)

CCOC(=O)N1C2CCC(C2)N1C(=O)OCC
growth: 92.4%

CC(=O)N1N=C(c2ccc(Nc3nc(Nc4ccc(F)cc4)nc(Nc4ccc(F)cc4)n3)cc2)CC1c1cccc([N+](=O)[O-])c1 (centres undefined)
growth: 0% (active)

COc1ccc2c(c1)Oc1nc(N)c(C#N)c(N)c1C2Sc1ccc(O)cc1 (centres undefined)
growth: 9.8% (active)

COc1ccccc1-c1ccc2nc(NC(=O)Nc3cc(C(F)(F)F)cc(C(F)(F)F)c3)sc2c1
growth: -34.5% (active)

O=c1c2ccccc2sc2c(N3CCCC3)nc3ccccc3c12
growth: 99.1%
